# Test results taken from the supplement of paper PMC8728848.
# This excerpt belongs to a sample that is enriched for the strongest signals.
# B1: PEB3 Cj0289c (Campylobacter jejuni), Q9PIK7 (protein)
# chain: MDVNLYGPGGPHTALKDIANKYSEKTGVKVNVNFGPQATWFEKAKKDADILFGASDQSALAIASDFGKDFNVSKIKPLYFREAIILTQKGNPLKIKGLKDLANKKVRIVVPEGAGKSNTSGTGVWEDMIGRTQDIKTIQNFRNNIVAFVPNSGSARKLFAQDQADAWITWIDWSKSNPDIGTAVAIEKDLVVYRTFNVIAKEGASKETQDFIAYLSSKEAKEIFKKYGWRE
# B2: Epa13 (Candida glabrata) (protein)
# chain: MGSSHHHHHHSSGLVPRGSHMASDSSENGYAHGCSPSIRAKLKPGLSMEIYSYALRPTDDHCWDSAYLDPMFPRTGYLTHKLLGKAEGIIGPLNFLAKNPACIPAVSTLPLAFHFPKPFTITNFTMLLYGYLSPKKTGKYTFKLLADDLLLMNFGADNAFDCCSHDATKDNIGEYVAYSVWPGVNKNVTVYLESGIYYPLRLFFNNRDAIAQLDFAYYFNDSPIRQTDFSGMFFSIPDSVKCPANI
# Assays:
# Test in all cases: glycan array binding signal (z-score within array); higher = stronger binding
# Conditions in all cases: glycan notation: IUPAC condensed, linker removed
# [1] = molecular target: Fuc(a1-2)Gal(b1-3)GalNAc(b1-3)Gal
# Method in brief: (§1)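 Columns mapping to the same glycan were averaged after glycan names were converted to IUPAC-condensed notation. The data come from 3228 arrays in the Consortium for Functional Glycomics database, limited to those with an available protein sequence. Binding is reported as a within-array Z-score averaged across arrays of one protein sequence and across linkers.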
# [2] = molecular target: Fuc(a1-2)Gal(b1-4)GlcNAc(b1-3)Gal(b1-4)GlcNAc(b1-3)Gal(b1-4)GlcNAc
# Method in brief: as §1
# [3] = molecular target: Fuc(a1-2)[GalNAc(a1-3)]Gal(b1-4)[Fuc(a1-3)]GlcNAc
# Method in brief: as §1
# [4] = molecular target: Fuc(a1-3)[Gal(b1-4)]GlcNAc(b1-4)Gal(b1-4)[Fuc(a1-3)]GlcNAc(b1-4)Gal(b1-4)[Fuc(a1-3)]GlcNAc
# Method in brief: as §1
# [5] = molecular target: Fuc(a1-3)[Gal3S(b1-4)]GlcNAc6S
# Method in brief: as §1
# Fuc(a1-4)GlcNAc = molecular target: Fuc(a1-4)GlcNAc
# Method in brief: as §1
# Gal(a1-6)Glc = molecular target: Gal(a1-6)Glc
# Method in brief: as §1
# [6] = molecular target: Gal(b1-3)[Neu5Ac(a2-6)]GalNAc
# Method in brief: as §1
# [7] = molecular target: Gal(b1-4)GalNAc(b1-3)[Fuc(a1-2)]Gal(b1-4)GlcNAc
# Method in brief: as §1
# Gal3S(b1-4)Glc6S = molecular target: Gal3S(b1-4)Glc6S
# Method in brief: as §1
# Gal3S6S(b1-4)GlcNAc6S = molecular target: Gal3S6S(b1-4)GlcNAc6S
# Method in brief: as §1
# Gal4S(b1-4)GlcNAc = molecular target: Gal4S(b1-4)GlcNAc
# Method in brief: as §1
# Gal6S(b1-4)Glc6S = molecular target: Gal6S(b1-4)Glc6S
# Method in brief: as §1
# [8] = molecular target: Man(a1-2)Man(a1-2)Man(a1-3)[Man(a1-2)Man(a1-3)[Man(a1-2)Man(a1-6)]Man(a1-6)]Man(b1-4)GlcNAc(b1-4)GlcNAc
# Method in brief: as §1
# [9] = molecular target: Man(a1-2)Man(a1-2)Man(a1-6)[Man(a1-3)]Man
# Method in brief: as §1
# [10] = molecular target: Man(a1-2)Man(a1-3)[Man(a1-6)]Man(a1-6)[Man(a1-2)Man(a1-3)]Man(b1-4)GlcNAc(b1-4)GlcNAc
# Method in brief: as §1
# [11] = molecular target: Neu5Ac(a2-3)[GalNAc(b1-4)]Gal(b1-4)GlcNAc
# Method in brief: as §1
# [12] = molecular target: Neu5Ac(a2-8)Neu5Ac(a2-3)[GalNAc(b1-4)]Gal(b1-4)Glc
# Method in brief: as §1
# [13] = molecular target: Neu5Ac(a2-8)Neu5Ac(a2-8)Neu5Ac(a2-3)Gal(b1-4)Glc
# Method in brief: as §1
# [14] = molecular target: Neu5Gc(a2-3)Gal(b1-4)GlcNAc
# Method in brief: as §1
# [15] = molecular target: Fuc(a1-2)Gal(b1-3)[Fuc(a1-4)]GlcNAc(b1-3)[Fuc(a1-3)[Gal(b1-4)]GlcNAc(b1-6)]Gal(b1-4)Glc
# Method in brief: as §1
# [16] = molecular target: Fuc(a1-2)Gal(b1-4)GlcNAc(b1-2)Man
# Method in brief: as §1
# [17] = molecular target: Fuc(a1-2)Gal(b1-4)[Fuc(a1-3)]GlcNAc(b1-3)GalNAc
# Method in brief: as §1
# [18] = molecular target: Fuc(a1-2)Gal(b1-4)[Fuc(a1-3)]GlcNAc(b1-3)[Neu5Ac(a2-6)Gal(b1-4)GlcNAc(b1-6)]Gal(b1-4)Glc
# Method in brief: as §1
# [19] = molecular target: Fuc(a1-2)[Gal(a1-3)]Gal(b1-4)Glc
# Method in brief: as §1
# [20] = molecular target: Fuc(a1-2)[Gal(a1-3)]Gal(b1-4)[Fuc(a1-3)]GlcNAc
# Method in brief: as §1
# [21] = molecular target: Fuc(a1-2)[Gal(a1-4)]Gal(b1-4)GlcNAc
# Method in brief: as §1
# [22] = molecular target: Fuc(a1-2)[GalNAc(a1-4)]Gal(b1-4)GlcNAc
# Method in brief: as §1
# [23] = molecular target: Fuc(a1-3)[Gal(b1-4)]GlcNAc
# Method in brief: as §1
# [24] = molecular target: Fuc(a1-3)[Gal(b1-4)]GlcNAc(b1-2)Man
# Method in brief: as §1
# [25] = molecular target: Fuc(a1-3)[Gal(b1-4)]GlcNAc(b1-3)Gal(b1-4)[Fuc(a1-3)]GlcNAc(b1-3)Gal(b1-4)[Fuc(a1-3)]GlcNAc
# Method in brief: as §1
# [26] = molecular target: Fuc(a1-3)[Gal3S(b1-4)]GlcNAc
# Method in brief: as §1
# [27] = molecular target: Gal(a1-3)Gal(b1-3)GlcNAc(b1-6)GalNAc
# Method in brief: as §1
# [28] = molecular target: Gal(a1-3)Gal(b1-4)GlcNAc(b1-2)Man
# Method in brief: as §1
# [29] = molecular target: Gal(a1-3)Gal(b1-4)GlcNAc(b1-2)Man(a1-3)[Gal(a1-3)Gal(b1-4)GlcNAc(b1-2)Man(a1-6)]Man(b1-4)GlcNAc(b1-4)GlcNAc
# Method in brief: as §1
# [30] = molecular target: Gal(a1-3)Gal(b1-4)GlcNAc(b1-3)GalNAc
# Method in brief: as §1
# [31] = molecular target: Gal(a1-3)[Gal(a1-4)]Gal(b1-4)GlcNAc
# Method in brief: as §1
# [32] = molecular target: Gal(a1-4)Gal(b1-3)GlcNAc(b1-2)Man(a1-3)[Gal(a1-4)Gal(b1-3)GlcNAc(b1-2)Man(a1-6)]Man(b1-4)GlcNAc(b1-4)GlcNAc
# Method in brief: as §1
# Gal(a1-4)Gal(b1-4)Glc = molecular target: Gal(a1-4)Gal(b1-4)Glc
# Method in brief: as §1
# Gal(a1-4)Gal(b1-4)GlcNAc = molecular target: Gal(a1-4)Gal(b1-4)GlcNAc
# Method in brief: as §1
# [33] = molecular target: Gal(a1-4)Gal(b1-4)GlcNAc(b1-2)Man(a1-3)[Gal(a1-4)Gal(b1-4)GlcNAc(b1-2)Man(a1-6)]Man(b1-4)GlcNAc(b1-4)GlcNAc
# Method in brief: as §1
# Gal(a1-4)GlcNAc = molecular target: Gal(a1-4)GlcNAc
# Method in brief: as §1
# Gal(b1-2)Gal = molecular target: Gal(b1-2)Gal
# Method in brief: as §1
# [34] = molecular target: Gal(b1-3)GalNAc(a1-3)[Fuc(a1-2)]Gal(b1-4)GlcNAc
# Method in brief: as §1
# [35] = molecular target: Gal(b1-3)GlcNAc(b1-3)Gal(b1-4)GlcNAc
# Method in brief: as §1
# [36] = molecular target: Gal(b1-3)GlcNAc(b1-6)Gal(b1-4)GlcNAc
# Method in brief: as §1
# [37] = molecular target: Gal(b1-3)GlcNAc(b1-6)[Gal(b1-3)]GalNAc
# Method in brief: as §1
# Gal(b1-4)Glc6S = molecular target: Gal(b1-4)Glc6S
# Method in brief: as §1
binder,measurement,setting,value
B1,glycan array binding signal (z-score),[1],1.6
same,glycan array binding signal (z-score),[2],-0.33
same,glycan array binding signal (z-score),[3],-0.226
same,glycan array binding signal (z-score),[4],-0.441
same,glycan array binding signal (z-score),[5],0.228
same,glycan array binding signal (z-score),Fuc(a1-4)GlcNAc,-0.029
same,glycan array binding signal (z-score),Gal(a1-6)Glc,1.25
same,glycan array binding signal (z-score),[6],-0.409
same,glycan array binding signal (z-score),[7],-0.381
same,glycan array binding signal (z-score),Gal3S(b1-4)Glc6S,1.38
same,glycan array binding signal (z-score),Gal3S6S(b1-4)GlcNAc6S,2.8
same,glycan array binding signal (z-score),Gal4S(b1-4)GlcNAc,0.039
same,glycan array binding signal (z-score),Gal6S(b1-4)Glc6S,1.36
same,glycan array binding signal (z-score),[8],-0.256
same,glycan array binding signal (z-score),[9],-0.192
same,glycan array binding signal (z-score),[10],-0.25
same,glycan array binding signal (z-score),[11],-0.332
same,glycan array binding signal (z-score),[12],-0.28
same,glycan array binding signal (z-score),[13],-0.456
same,glycan array binding signal (z-score),[14],-0.272
B2,glycan array binding signal (z-score),[1],0.112
same,glycan array binding signal (z-score),[15],-0.604
same,glycan array binding signal (z-score),[16],0.385
same,glycan array binding signal (z-score),[17],2.14
same,glycan array binding signal (z-score),[18],-0.526
same,glycan array binding signal (z-score),[19],-0.047
same,glycan array binding signal (z-score),[20],0.02
same,glycan array binding signal (z-score),[21],9.27
same,glycan array binding signal (z-score),[22],-0.453
same,glycan array binding signal (z-score),[23],-0.454
same,glycan array binding signal (z-score),[24],-0.124
same,glycan array binding signal (z-score),[25],-0.429
same,glycan array binding signal (z-score),[26],-0.351
same,glycan array binding signal (z-score),[27],1.13
same,glycan array binding signal (z-score),[28],0.125
same,glycan array binding signal (z-score),[29],4.93
same,glycan array binding signal (z-score),[30],0.561
same,glycan array binding signal (z-score),[31],1.47
same,glycan array binding signal (z-score),[32],4.04
same,glycan array binding signal (z-score),Gal(a1-4)Gal(b1-4)Glc,3.52
same,glycan array binding signal (z-score),Gal(a1-4)Gal(b1-4)GlcNAc,4.15
same,glycan array binding signal (z-score),[33],5.18
same,glycan array binding signal (z-score),Gal(a1-4)GlcNAc,7.08
same,glycan array binding signal (z-score),Gal(a1-6)Glc,13.2
same,glycan array binding signal (z-score),Gal(b1-2)Gal,4.04
same,glycan array binding signal (z-score),[34],-0.314
same,glycan array binding signal (z-score),[35],-0.418
same,glycan array binding signal (z-score),[36],-0.113
same,glycan array binding signal (z-score),[37],-0.014
same,glycan array binding signal (z-score),Gal(b1-4)Glc6S,0.255
